Reference: the supplement of paper PMC7695840
Where a name gives a salt, the structure may show the parent alone.

Columns and labels:
[1] = test system: Staphylococcus aureus MW2 delta-mecA (mecA-); test: normalized GFP fluorescence (growth of mecA- strain) (fraction of control range); higher = more growth of mecA- strain; details: compound concentration: 150 uM; cefoxitin: subinhibitory; fluorescent label: GFP
Procedure, shortened: (§1)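 Pre-induced S. aureus MW2 cells carrying the gene (DsRed) and deletion cells lacking it (GFP) were combined 1:1 in LB containing a subinhibitory antibiotic dose set each day, then dispensed at 5 µL/well onto 150 μM compound (1.5% DMSO) in 1536-well plates as a single replicate. After 20 h at 37 °C and 90% humidity without shaking, DsRed (540/590) and GFP (485/520) were read. Each channel was scaled per plate between the medians of the single-strain controls, and plates with high untreated ratios and rows with DsRed/GFP >10 were excluded.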

[2] = test system: Staphylococcus aureus MW2 (mecA+); test: normalized DsRed fluorescence (growth of mecA+ strain) (fraction of control range); higher = more growth of mecA+ strain; details: compound concentration: 150 uM; cefoxitin: subinhibitory; fluorescent label: DsRed
Procedure, shortened: as §1

Structure (SMILES) | normalized GFP fluorescence [1] | normalized DsRed fluorescence [2]
O=c1[nH]cnc2c1ncn2[C@H]1CC[C@@H](CO)O1 [Didanosine (Videx)] | 0.446 | 0.652
O=C1Cc2cc(CCN3CCN(c4nsc5ccccc45)CC3)c(Cl)cc2N1 | 0.33 | 0.989
COc1ccccc1OCC(O)CO (stereo not given) | 0.274 | 0.991
Cc1nc(Nc2ncc(C(=O)Nc3c(C)cccc3Cl)s2)cc(N2CCN(CCO)CC2)n1 | 0.0741 | 0.816
Cc1ccc(Nc2c(F)cccc2Cl)c(CC(=O)O)c1 | 0.0553 | 0.183
O=C(Nc1cccc2c(=O)cc(-c3nnn[nH]3)oc12)c1ccc(OCCCCc2ccccc2)cc1 [Pranlukast] | 0.0957 | 0.714
CN1C(CCl)Nc2cc(Cl)c(S(N)(=O)=O)cc2S1(=O)=O (stereo not given) [Methyclothiazide] | 0.383 | 0.579
C=C1[C@H](CO)[C@@H](O)C[C@@H]1n1cnc2c(=O)[nH]c(N)nc21 [Entecavir hydrate] | 0.319 | 0.447
Cn1nnc2c(C(N)=O)ncn2c1=O [Temozolomide] | 0.456 | 1.11
CNC(=O)c1ccc(N2C(=S)N(c3ccc(C#N)c(C(F)(F)F)c3)C(=O)C2(C)C)cc1F [MDV3100 (Enzalutamide)] | 0.245 | 0.592
Cc1nnc(NS(=O)(=O)c2ccc(N)cc2)s1 | 0.326 | 1.88
CC(C(=O)O)c1ccc(N2Cc3ccccc3C2=O)cc1 (stereo not given) | 0.227 | 0.501
NCCc1ccc(O)c(O)c1 | 0.483 | 0.728
Clc1ccccc1CN1CCc2sccc2C1 | 0.281 | 0.684
COc1ccccc1N1CCN(CCCNc2cc(=O)n(C)c(=O)n2C)CC1 [Urapidil hydrochloride] | 0.413 | 0.557
OC[C@H]1O[C@@H](O[C@@H]2[C@@H](CO)O[C@](O)(CO)[C@H]2O)[C@H](O)[C@@H](O)[C@H]1O | 0.29 | 0.712
CCCCC1=NC2(CCCC2)C(=O)N1Cc1ccc(-c2ccccc2-c2nnn[nH]2)cc1 | 0.0654 | 0.337
CC(=O)O[C@]1(C(C)=O)CC[C@H]2[C@@H]3C[C@H](C)C4=CC(=O)CC[C@]4(C)[C@H]3CC[C@@]21C | 0.145 | 0.759
CCOC(=O)N1CCC(=C2c3ccc(Cl)cc3CCc3cccnc32)CC1 | -0.02 | 0.807
COc1cc2c(Oc3ccc4[nH]c(C)cc4c3F)ncnc2cc1OCCCN1CCCC1 [Cediranib (AZD2171)] | -0.00111 | 1.4
C=CC[N+]1([C@H]2C[C@H]3[C@@H]4CC[C@H]5C[C@H](O)[C@@H](N6CCOCC6)C[C@]5(C)[C@H]4CC[C@]3(C)[C@H]2OC(C)=O)CCCC1 | 0.279 | 0.667
CCCC(=O)OCOC(=O)C1=C(C)NC(C)=C(C(=O)OC)C1c1cccc(Cl)c1Cl (stereo not given) [Cleviprex (Clevidipine)] | 0.13 | 0.595

Structure (SMILES) | normalized GFP fluorescence [1] | normalized DsRed fluorescence [2]
CS(=O)(=O)c1ccc([C@@H](O)[C@@H](CO)NC(=O)C(Cl)Cl)cc1 | 0.776 | 0.661
O=S(=O)(O)NC1CCCCC1 | 0.457 | 0.493
CNS(=O)(=O)CCc1ccc2[nH]cc(C3CCN(C)CC3)c2c1 [Naratriptan HCl] | 0.395 | 0.662
CCOc1cc2ncc(C#N)c(Nc3ccc(OCc4ccccn4)c(Cl)c3)c2cc1NC(=O)/C=C/CN(C)C [Neratinib (HKI-272)] | 0.0386 | 0.921
CCCCCCc1ccc(O)cc1O | 0.0569 | 1.59
Cc1c(C(=O)NN2CCCCC2)nn(-c2ccc(Cl)cc2Cl)c1-c1ccc(Cl)cc1 | 0.177 | 0.769
C=CC[C@@H]1/C=C(\C)C[C@H](C)C[C@H](OC)[C@H]2O[C@@](O)(C(=O)C(=O)N3CCCC[C@H]3C(=O)O[C@H](/C(C)=C/[C@@H]3CC[C@@H](O)[C@H](OC)C3)[C@H](C)[C@@H](O)CC1=O)[C@H](C)C[C@@H]2OC [FK-506 (Tacrolimus)] | 0.0621 | 1.04
CC(COc1ccccc1)N(CCCl)Cc1ccccc1 (stereo not given) | 0.632 | 0.449
CCCCC1C(=O)N(c2ccccc2)N(c2ccc(O)cc2)C1=O (stereo not given) | -0.0111 | 0.377
Cc1ccc(NC(=O)c2ccc(CN3CCN(C)CC3)cc2)cc1Nc1nccc(-c2cccnc2)n1 [Imatinib Mesylate] | 0.184 | 0.918
CCC1(c2ccccc2)C(=O)NCNC1=O | 0.33 | 0.811
NC[C@H]1CC[C@H](C(=O)O)CC1 | 0.867 | 0.725
CC(=O)OCC(CCn1cnc2cnc(N)nc21)COC(C)=O | 0.204 | 0.667
Cc1cccc(C)c1NC(=O)C1CCCCN1C (stereo not given) | 0.677 | 0.7
CCCCNc1ccc(C(=O)OCCN(C)C)cc1 | 0.243 | 0.719
CCC(CC)[C@H](NC(C)=O)[C@@H]1[C@H](O)[C@@H](C(=O)O)C[C@H]1NC(=N)N [Peramivir Trihydrate] | 0.634 | 0.659
CCN(CC)CCOc1ccc2c(c1)C(=O)c1cc(OCCN(CC)CC)ccc1-2 | 0.282 | 0.512
CNC1(C)C2CCC(C2)C1(C)C (stereo not given) | 0.71 | 0.669
COc1ccc(CC(C)NCC(O)c2ccc(O)c(NC=O)c2)cc1 (stereo not given) [Formoterol hemifumarate] | 0.777 | 0.699
CC(C)(O/N=C(\C(=O)N[C@@H]1C(=O)N2C(C(=O)[O-])=C(C[n+]3ccccc3)CS[C@H]12)c1csc(N)n1)C(=O)O | 0.00772 | 1.28
CC[N+](CC)(CC)CCOc1cccc(OCC[N+](CC)(CC)CC)c1OCC[N+](CC)(CC)CC | 0.163 | 0.336
C#C[C@]1(O)CC[C@H]2[C@@H]3CCc4cc(O)ccc4[C@H]3CC[C@@]21C [Ethinyl Estradiol] | 0.246 | 0.449

Structure (SMILES) | normalized GFP fluorescence [1] | normalized DsRed fluorescence [2]
O=c1[nH]c(=O)n([C@H]2C[C@H](O)[C@@H](CO)O2)cc1I [Idoxuridin] | 0.512 | 0.959
C=C1CC[C@H](O)C/C1=C/C=C1\CCC[C@]2(C)[C@@H]([C@H](C)CCCC(C)(C)O)CC[C@@H]12 [Calcifediol] | -0.0113 | 0.65
O=C1CC2(CCCC2)CC(=O)N1CCCCN1CCN(c2ncccn2)CC1 | 0.698 | 0.71
COC(=O)[C@H]1[C@H]2C[C@@H]3c4[nH]c5cc(OC)ccc5c4CCN3C[C@H]2C[C@@H](OC(=O)c2cc(OC)c(OC)c(OC)c2)[C@@H]1OC | 0.0258 | 1.04
CC[C@@H]([C@H](C)O)n1ncn(-c2ccc(N3CCN(c4ccc(OC[C@@H]5CO[C@@](Cn6cncn6)(c6ccc(F)cc6F)C5)cc4)CC3)cc2)c1=O [Posaconazole] | 0.833 | 0.572
CC(C)[C@H]1CC[C@H](C(=O)N[C@H](Cc2ccccc2)C(=O)O)CC1 | 3.92e-05 | 0.513
Cc1onc(-c2ccccc2)c1-c1ccc(S(N)(=O)=O)cc1 [Valdecoxib] | 0.291 | 0.573
Cc1ncc([N+](=O)[O-])n1CCO | 0.562 | 0.581
CCNC(=O)CCC/C=C\C[C@@H]1[C@@H](/C=C/[C@@H](O)CCc2ccccc2)[C@H](O)C[C@@H]1O [Bimatoprost] | 0.224 | 0.865
CC(=O)OCC(=O)[C@@]12OC(C)(C)O[C@@H]1C[C@H]1[C@@H]3C[C@H](F)C4=CC(=O)C=C[C@]4(C)[C@@]3(F)[C@@H](O)C[C@@]12C | 0.439 | 0.736
NNCCc1ccccc1 | 0.153 | 0.707
CN(C)c1cc(NC(=O)CNC(C)(C)C)c(O)c2c1C[C@H]1C[C@H]3[C@H](N(C)C)C(O)=C(C(N)=O)C(=O)[C@@]3(O)C(O)=C1C2=O [Tigecycline] | 0.473 | 0.779
COc1cc(NC(C)CCCN)c2ncccc2c1 (stereo not given) | -0.00346 | 0.672
Nc1nc(CC(=O)Nc2ccc(CCNC[C@H](O)c3ccccc3)cc2)cs1 [Mirabegron (YM178)] | 0.336 | 1.03
NS(=O)(=O)c1cc(C(=O)O)c(NCc2ccco2)cc1Cl | 0.306 | 0.841
C/C=C/c1ccc(OC)cc1 | 0.443 | 0.71
Nc1ccc(S(=O)(=O)Nc2nccs2)cc1 | 0.273 | 1.4
OCCN1C[C@H](O)[C@@H](O)[C@H](O)[C@H]1CO | 0.514 | 0.724
CCC1(c2ccccc2)NC(=O)N(C)C1=O (stereo not given) | 0.794 | 0.963
C1N2CN3CN1CN(C2)C3 | 0.209 | 0.452
Cc1nnc(C(C)C)n1C1C[C@H]2CC[C@@H](C1)N2CC[C@H](NC(=O)C1CCC(F)(F)CC1)c1ccccc1 (stereo in doubt) [Maraviroc] | 0.747 | 0.67
